The list is not random: actives were taken first. Their share in the collection is about 19%.
KB-3-1 tox – kills parental KB-3-1 adenocarcinoma cells; Potency, µM (titrated, usually from 46.1 µM), hits mostly cytotoxic; KB-3-1 viability, CellTiter-Glo ATP luminescence, 72 h; AID 1347075; hit rate 1.4% among 400,000; note: nearly all actives have a fitted effect of over 60% in size
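Parental KB-3-1 adenocarcinoma cells in phenol-red-free DMEM with 10% FBS were pin-treated with compounds at several concentrations, incubated 72 h at 37 °C, and viability read by CellTiter-Glo luminescence; concentration-effect curves were fitted after normalization.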
KB-V1 cytotox – KB-V1 MDR subline cytotoxicity; KB-V1 MDR cells viability, CellTiter-Glo, 72 h; Potency, µM (series often up to 46.1 µM), usual class: cytotoxic; hit rate 3.4% among 400,000; note: nearly all actives have a fitted effect of over 60% in size
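KB-V1, DMEM (no phenol red) + 10% FBS; cpd pin-transferred, titration series; 72 h, 37 degrees C; CellTiter-Glo, luminescence. Data normalized, curve-fit.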
DT40 TDP1 CPT – growth inhibition of DT40 Tdp1-/-;hTDP1 cells with camptothecin (screen for TDP1 inhibitors); chicken DT40 Tdp1-/-;hTDP1 cells + 20 nM CPT, ATP luminescence, 48 h; Potency, µM (top dose mostly 46.2 µM), actives largely listed as inhibitors; hit rate 12% among 420,000; AID 686979; note: nearly all actives have a fitted effect of over 55% in size
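Cell growth measured by CellTiter-Glo luminescence after a minimum 48 h, 37 C compound exposure with 20 nM CPT in Tdp1-knockout DT40 cells stably expressing hTDP1, seeded 400/well; qHTS titration format.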
HT1080NT lethal – kills 2HG-producing HT-1080-NT fibrosarcoma cells | HT-1080-NT fibrosarcoma viability, CellTiter-Glo ATP luminescence, 48 h | Potency, µM (titrated, usually from 46.1 µM), hits mostly cytotoxic | hit rate 1.6% among 360,000 | AID 686970;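 note: NT is the 2HG producing partner of a matched IDH1 knockdown line; nearly all actives have a fitted effect of over 55% in size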
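Luminescent CellTiter-Glo readout after 48 hours of compound exposure at 37 degrees C defined viability of HT-1080-NT cells. Activity was normalized to DMSO wells and cell-free media wells; concentration-response curves were fitted and assigned curve classes.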
HT1080 IDH1KD tx – HT-1080 IDH1 knockdown cell toxicity (counter line); AID 686971; hit rate 2% among 360,000; Potency, µM (top dose mostly 46.1 µM), actives largely listed as cytotoxic; HT-1080 IDH1 knockdown viability, ATP luminescence, 48 h
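Knockdown cells (IDH1KD HT-1080) received compounds 2 h after plating at 750 cells/well and were kept 48 h at 37 °C in 5% FBS RPMI. A CellTiter-Glo luminescence read gave % activity for curve fitting.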
TDP1 cell noCPT – qHTS for Inhibitors of human tyrosyl-DNA phosphodiesterase 1 (TDP1): qHTS in cells in absence of CPT. DT40 Tdp1-/- hTDP1 cells, no CPT, ATP luminescence, 48 h. Potency, µM (doses to about 46.2 µM), usual class: inhibitors. hit rate 15% among 420,000; note: nearly all actives have a fitted effect of over 55% in size
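Seeded 400 DT40-hTDP1 cells/well (vehicle DMSO, no 20 nM CPT); pinned compounds; ≥48 hr at 37 °C; CellTiter-Glo luminescence as viability measure.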
Numbers stand for hits; i = inactive; ? = inconclusive; nt = no result shown; ! = not confirmed by another sample; [ ] = remark or other dose. Calls come from the whole dose curve; as a rule, active = well fitted curve in the direction sought with a large enough effect; inconclusive = small, poorly fitted or top-dose-only effect, or another doubt; inactive = no such curve, though single readings can be large; an effect the other way counts as inactive or inconclusive.

SMILES	KB-3-1 tox	KB-V1 cytotox	DT40 TDP1 CPT	HT1080NT lethal	HT1080 IDH1KD tx	TDP1 cell noCPT
Cc1cc(NC(=O)C2CCCN(S(=O)(=O)c3cccc4nsnc34)C2)ccc1Br (configuration not stated)	i	i	10µM	nt	nt	?
COc1ccc(/C=N/NC(=O)c2cc(-c3ccccc3)nc3ccccc23)c(C(=O)O)c1OC	i	i	i	i	i	i
COc1ccc(N2CCN(C(=O)c3nn(C)c4c3CS(=O)(=O)c3ccccc3-4)CC2)cc1	i	i	23µM!	i	i	?
O=C(Nc1ccc([N+](=O)[O-])cc1)c1cc(Cl)sc1Cl	?	i	?	i	i	?
CCn1c(=O)c(=O)n(CC)c2cc(S(=O)(=O)Nc3cc(C)ccc3C)ccc21	i	i	i	i	i	i
COc1ccc(NC(=O)CSc2cn(CCNC(=O)c3c(F)cccc3F)c3ccccc23)cc1	i	i	?	nt	nt	?
Cc1cc2c(n1-c1ccc(C(=O)NCC(C)c3ccccc3)cc1)CCCC2 (configuration not stated)	i	?	23.1µM	nt	nt	14.6µM
COc1ccc(-c2oc3ncn4nc(Cc5ccccc5)nc4c3c2-c2ccc(OC)cc2)cc1	i	3.7µM	i	i	i	i
Cc1cccc(CNC(=O)c2ccc(NC(=O)N3CC(C)Sc4ccccc43)cc2)c1 (configuration not stated)	i	i	20.6µM	nt	nt	16.4µM
Cc1ccc(Cl)cc1N1CCN(C(=O)c2cc3c(-c4ccccc4F)nn(C)c3s2)CC1	i	i	?	nt	nt	15µM
CCN(CC(=O)NC1CCS(=O)(=O)C1)S(=O)(=O)c1c(C)c(C)cc(C)c1C (configuration not stated)	i	?	i	i	i	i
COc1ccc(CCNC(=O)C2CCCN(c3nc4ccccc4s3)C2)cc1OC (configuration not stated)	i	i	?	i	i	?
COc1ccc(N2CC(C)Cn3c2nc2c3c(=O)n(Cc3ccc(C)cc3)c(=O)n2C)c(OC)c1 (configuration not stated)	i	i	?	i	i	16.4µM
CCN(/N=C/c1ccc(Cl)cc1)c1cc(=O)n(C)c(=O)[nH]1	i	i	i	i	i	i
COc1ccc(-n2nc(C(=O)NCC(=O)N3CCCC(C)C3)c3ccccc3c2=O)cc1 (configuration not stated)	i	i	i	i	i	21µM
COc1ccc(CNC(=O)CCCn2c(=O)c3cccn3c3ccc(F)cc32)cc1OC	nt	nt	18µM	nt	nt	18µM
O=C(c1ccccn1)N(c1ccccc1)C1(C(=O)NC2CCCCC2)CCCCC1	i	?	i	i	i	i
COc1cc(-c2nn3c(-c4ccccc4)nnc3s2)cc(OC)c1OC	?	?	?	i	i	?
COc1cccc(NC(=O)CSc2nc(=O)n(Cc3ccco3)c3c2CCC3)c1	i	i	i	nt	nt	?
CCC(CC)NC(=O)c1cccc(Oc2ccccc2)c1	i	23µM	i	i	i	?
CC(OC(=O)c1cccc(-n2cnnn2)c1)C(=O)c1ccccc1 (configuration not stated)	i	i	i	i	i	i
COc1ccccc1N(C)S(=O)(=O)c1ccc(C(=O)N2CCCC(C(F)(F)F)C2)cc1 (configuration not stated)	i	i	?	i	i	18.4µM
COc1ccc(C2C=C(c3ccccc3)Nc3nc(NC(C)=O)nn32)cc1 (configuration not stated)	i	i	i	nt	nt	?
COC(=O)c1ccccc1NC(=O)CCc1c(C)nc2cc(-c3ccc(Cl)cc3)nn2c1C	i	i	?	nt	nt	?
CC(C)(C)NC(=O)CN1CCCN(C(=O)c2cccc(S(=O)(=O)N3CCc4ccccc43)c2)CC1	i	i	?	i	i	?
SMILES	KB-3-1 tox	KB-V1 cytotox	DT40 TDP1 CPT	HT1080NT lethal	HT1080 IDH1KD tx	TDP1 cell noCPT
CCOc1ccc(-c2nc(Cn3c(=O)cc(C)c4c(C)nn(-c5ccc(C)cc5)c43)c(C)o2)cc1	i	i	i	nt	nt	i
CCN1CCN(c2c(Cl)cccc2NC(=O)c2ccc([N+](=O)[O-])cc2)CC1	i	i	i	i	i	i
Cc1ccc(SC[C@H](C)CN2CC[C@H](C)CCC2=O)cc1	?	18µM!	13µM	i	i	18µM
Cc1ccc2nc(-c3ccc(C)o3)c(NC3CCCC3)n2c1	nt	nt	11µM	i	i	13µM
O=C(/C=C/c1ccccc1)Nc1nc2n(n1)C(c1ccc(F)cc1)C=C(c1ccccc1)N2 (configuration not stated)	i	i	7.31µM	nt	nt	8.2µM
CCCCCCC#Cc1cncc(C(=O)NNC(=O)Nc2cc(Cl)cc(Cl)c2)c1	i	?	i	?	21µM	?
CCOC(=O)Cn1c(=O)c2c(nc(N3CCOCC3)n2Cc2ccccc2)n(C)c1=O	nt	nt	?	nt	nt	16.4µM
O=C(COC(=O)c1ccc2ncsc2c1)NCc1ccccc1Cl	i	i	i	i	i	i

High-throughput results deposited in PubChem BioAssay by National Center for Advancing Translational Sciences (NCATS).
